High-throughput results (PubChem)
G9a block = blocks human histone lysine methyltransferase G9a; actives 8.8% (n = 350,000); Q96KQ7; Potency, µM (doses to about 102 µM), for the others: at the top dose activity, negative = inhibition, usual class: inhibitors; G9a H3K9 monomethylation, AlphaScreen, 2 h; also: % is scaled to controls: 0 for no effect and ±100 for the full control effect; nearly all actives have a fitted effect of over 75% in size
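Step 1: enzyme (final 20 nM) with compound, 15 min RT. Step 2: substrate peptide 500 nM and SAM 20 uM, 2 h RT. Step 3: anti-H3K9me1 antibody and AlphaScreen beads, 10 min, then plate read.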
L3MBTL1 inh = blocks human L3MBTL1; Q9Y468; AlphaScreen L3MBTL1–H3K9me1 peptide binding; Potency, µM (top dose mostly 57.1 µM), for the others: at the highest dose activity, negative = inhibition, usual class: inhibitors; actives 0.66% (n = 230,000); also: % is scaled to controls: 0 for no effect and ±100 for the full control effect; nearly all actives have a fitted effect of over 60% in size
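Read-out is AlphaScreen signal from streptavidin donor and nickel chelate acceptor beads (10 ug/mL final each) bridging L3MBTL1 (50 nM) and biotinylated K9-monomethylated H3(1-15) peptide (75 nM), after 30 min compound exposure at room temperature.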
HP1b binding inh = HP1-beta chromodomain-methylated histone interaction inhibition; P83916; AlphaScreen HP1-beta / biotin-H3K9me3 peptide binding; Potency, µM (top dose mostly 114 µM), without a hit: at the top dose activity change, negative = inhibition, hits mostly inhibitors; actives 0.56% (n = 390,000); AID 540317; also: nearly all actives have a fitted effect of over 70% in size
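Compound inhibition of the preformed complex between 50 nM HP1-beta and 50 nM biotinylated H3K9me3 peptide was read by AlphaScreen. Buffer was PBS pH 7.4 with 0.01% Tween-20. Incubations ran 30 min at room temperature, with 10 ug/mL donor/acceptor beads.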
BAZ2B block = BAZ2B (human) inhibition | AlphaScreen BAZ2B-H3K14Ac peptide displacement | Q9UIF8 | Potency, µM (series often up to 114 µM), without a hit: top-dose activity change, negative = inhibition, actives largely listed as inhibitors | actives 4.4% (n = 360,000); also: % is scaled to controls: 0 for no effect and ±100 for the full control effect; nearly all actives have a fitted effect of over 60% in size
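In this displacement format the biotinylated H3(5-23) peptide acetylated at Lys14 serves as ligand at 50 nM, with BAZ2B at 50 nM in PBS pH 7.4 containing 0.01% Tween-20. Donor and acceptor beads are 10 ug/mL final.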
JMJD2A Tudor inh = inhibitors of human JMJD2A Tudor domain. O75164. AlphaScreen JMJD2A-Tudor / H3K4me3 peptide binding. AID 504339. Potency, µM (series often up to 114 µM), for inactives: at the highest dose activity change, negative = inhibition, hits mostly inhibitors. actives 4.4% (n = 390,000); also: % is scaled to controls: 0 for no effect and ±100 for the full control effect; nearly all actives have a fitted effect of over 50% in size
Starred values were filed as active, the others as inactive; u = inconclusive; x = no result given; ! = a repeat was not active; [ ] = another dose, or the depositor's remark. Rows were chosen to be rich in hits. Some 11% of all compounds tested hit in one or more screens of this group. Calls follow the shape of the dose curve; as a rule, active = well fitted inhibition curve with a large enough effect; inconclusive = small, poorly fitted or top-dose-only effect; inactive = no such curve, though single readings can be large or run the other way. Potency is read from the fitted curve at half-maximal effect.

SMILES	G9a block	L3MBTL1 inh	HP1b binding inh	BAZ2B block	JMJD2A Tudor inh
COc1ccc(C(=O)CSc2ccc(-c3ccc(C)cc3)nn2)cc1	u	11%	41%	-3%	-1%
CCCCC(CC)CN=C(N)NC(N)=NCCCCCCN=C(N)NC(N)=NCC(CC)CCCC (centres undefined)	-26%[59 µM]	8%	33%	3%	79µM*
Cc1cc(N=Nc2ccc(C)c(N=Nc3cc(C)c(N)cc3N)c2)c(N)cc1N	40µM*	x	u	40µM*	50µM*
CNC(=O)c1c(NC(=O)c2cc(=O)c3cc(C)c(C)cc3o2)sc2c1CCCC2	2%[59 µM]	x	11%	-8%	2%
O=C(c1ccc(C#Cc2ccccc2)o1)N1CCN(c2ccccn2)CC1	45µM*	-22%	u	u	-18%
CCCCNC(=O)Cn1c(SCc2ccccc2C)nc2ccncc21	x	x	19%[57 µM]	x	-6%[57.1 µM]
CC(C)c1ccc2oc(-c3ccc(NC(=O)c4cccc(Br)c4)cc3)nc2c1	-6%[59 µM]	x	19%	-1%	-18%
COC1CCCCC1Nc1cccc(SC)c1 (centres undefined)	u	-2%	15%	-18%	-23%
COCCNc1oc(Cc2cccc3ccccc23)nc1C#N	79µM*	-15%	-13%	u	-27%
CS(=O)(=O)c1ccc(Cl)c(NC(=O)C2CC(=O)N(Cc3ccco3)C2)c1 (centres undefined)	u	u	28%	-4%	-3%
COc1ccccc1NC(=O)C1=C(C)Nc2nnnn2C1c1ccccc1OC (centres undefined)	-21%[12.7 µM]	x	34%	2%	-15%
C=C1c2ccccc2O[C@H](C(=O)OCC)[C@@H]1CC(C)(C)c1ccccc1	3%	x	x	x	x
Nc1nc2ncc(C(=O)c3cc(Cl)cc(Cl)c3O)cc2s1	50µM*	-7%	u	-27%	u
CC1CCN(C(=O)CCN2C(=O)/C(=C/c3cccs3)SC2=S)CC1	32µM*	x	u	u	28µM*
Cc1ccnc(NS(=O)(=O)c2ccc(NC(=O)c3cc(-c4ccccc4)nc4ccccc34)cc2)n1	u	-8%	3%	-21%	-19%
Cn1c(=O)c(CCc2ccccc2)nc2cnc(OCc3ccccc3)nc21	8%[0.501 µM]	x	x	x	x
C=CCn1c(C)cc(-c2csc(NC)n2)c1C	8.9µM*	u	u	x	40µM*
Cc1oc2ncn(C)c(=O)c2c1C(=O)NCc1ccccc1	-7%[59 µM]	x	0%	7%[57.1 µM]	-14%
CN(C)c1ccc(/C=C/C(=O)c2cccnc2)cc1	11%	21%	74%	5%	32%
COc1ccc(NC(=O)Cc2csc(NC(=O)Nc3ccccc3OC)n2)c(OC)c1	50µM*	-7%	-16%	u	u
CN(C)CCCN(C(=O)c1ccc(S(=O)(=O)N(C)C)cc1)c1nc2cc3c(cc2s1)OCO3	50µM*	-19%	11%	u	-26%
Cn1c(SCc2n[nH]c(=S)n2-c2ccccc2)nnc1-c1ccccc1	8.9µM*	4%	31%	-1%	18µM*
COc1ccc(N(Cc2cc3cccc(C)c3[nH]c2=O)C(=O)c2cccc(Cl)c2)cc1	-45%[59 µM]	x	5%	u	u
CC1(C(=O)Nc2nc3ccccc3s2)CC1(Br)Br (centres undefined)	7%	x	66%	-14%	-10%
CN(CC(=O)Nc1cccc(F)c1)C(=O)/C=C/c1cn(Cc2ccccc2)nc1-c1cccnc1	50µM*	-7%	18%	-10%	-27%
SMILES	G9a block	L3MBTL1 inh	HP1b binding inh	BAZ2B block	JMJD2A Tudor inh
ON1C(c2ccc(Cl)cc2Cl)N(O)[C@H]2CCCC[C@H]21 (some centres undefined)	50µM*	1%	27%	-3%	-10%
CN1CCc2nc3sc(C(=O)Nc4cccc(C#N)c4)c(N)c3cc2C1	16µM*	x	-18%	u	u
NC(N)=[N+]1CCc2ccccc2C1	3.2µM*	x	x	x	x
O=C(COC(=O)c1cncc(Br)c1)Nc1ccc(F)c(F)c1F	u	4%	41%	-6%	-8%
CC(=O)NNc1cc(N2CCOCC2)nc(N2CCOCC2)n1	45µM*	x	27%	5%	-30%
COc1ccccc1C(=O)Nc1cccc(C(=O)OCc2cc(=O)n3ccsc3n2)c1	1%[59 µM]	x	44%	-3%	-30%
CNS(=O)(=O)c1ccc2c(c1)oc(=O)c1cc(S(=O)(=O)NC)ccc12	-25%	x	29%	-2%	-12%
